Screens: PubChem BioAssay, The Scripps Research Institute Molecular Screening Center
An excerpt weighted towards active compounds, which were near 1.8% of everything screened.
LYPLA1 inh – blocks human lysophospholipase 1, a PME1 counter-screen; recombinant LYPLA1, FP-Rh probe fluorescence polarization; inhibition, % at 5.9 µM; 320,000 compounds, 0.16% hits;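 active = inhibition above the mean of all tested compounds plus 3 SD, set per campaign, cut at about 14% in these data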;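 also: inhibitors block serine hydrolase probe labeling of LYPLA1 so polarization falls; 0% = enzyme with DMSO and 100% = wells lacking LYPLA1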
Target sequence (O75608 whole entry, looked up): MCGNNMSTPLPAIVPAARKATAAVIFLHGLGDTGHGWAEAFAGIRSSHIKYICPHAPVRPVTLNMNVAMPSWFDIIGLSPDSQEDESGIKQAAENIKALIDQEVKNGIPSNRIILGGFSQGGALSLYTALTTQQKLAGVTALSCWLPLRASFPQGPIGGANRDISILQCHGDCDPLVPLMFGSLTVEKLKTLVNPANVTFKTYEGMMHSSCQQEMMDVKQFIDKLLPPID
PME-1 inh – PME-1 (human) inhibition; 320,000 compounds, 0.53% hits; inhibition, % at 5.9 µM; AID 2130; recombinant PME-1, FP-Rh probe fluorescence polarization;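 active = inhibition above the campaign mean of all compounds plus 3 SD, cut at about 26% in these data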;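 also: competitive labeling of PME-1 active site by serine hydrolase directed probe; 0% = PME-1 with DMSO and 100% = wells lacking PME-1 enzyme; inhibitors block probe labeling so polarization falls and inhibition rises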
Fam108B counter – counter-screen for RBBP9 inhibitors: inhibitors of mouse Fam108B; AID 1947; 300,000 compounds, 0.33% hits; inhibition, % at 9.51 µM; recombinant Fam108B, FP-Rh probe fluorescence polarization;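 active = inhibition above the screen mean inhibition plus 3 SD, computed separately per campaign, cut at about 18% in these data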;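 also: inhibitors lower polarization as less probe binds the enzyme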
LYPLA2 counter – counter-screen for PME1 inhibitors: inhibitors of human LYPLA2; O95372; recombinant LYPLA2, FP-Rh probe fluorescence polarization; inhibition, % at 5.9 µM; 320,000 compounds, 0.38% hits;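 active = inhibition above the screen-wide mean plus 3 SD, limit set per campaign, cut at about 26% in these data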;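 also: 0% = LYPLA2 with DMSO and 100% = wells lacking LYPLA2 enzyme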
Target sequence (O95372 whole entry, looked up): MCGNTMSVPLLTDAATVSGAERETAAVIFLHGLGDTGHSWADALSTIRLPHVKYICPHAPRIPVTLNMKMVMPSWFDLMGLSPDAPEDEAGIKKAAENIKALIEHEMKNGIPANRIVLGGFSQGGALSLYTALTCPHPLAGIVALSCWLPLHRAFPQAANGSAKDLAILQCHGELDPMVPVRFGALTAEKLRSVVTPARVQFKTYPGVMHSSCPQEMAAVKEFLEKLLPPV
GSTO1 counter – counter-screen for RBBP9 inhibitors: inhibitors of human GSTO1. P78417. recombinant GSTO1, activity-based probe fluorescence polarization. inhibition, % at 5.96 µM. 300,000 compounds, 1.1% hits;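 active = inhibition above the campaign mean inhibition plus 3 SD, cut at about 35% in these data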;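 also: 0% = GSTO1-1 with DMSO and 100% = wells lacking GSTO1-1 enzyme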
Target sequence (P78417 whole entry, looked up): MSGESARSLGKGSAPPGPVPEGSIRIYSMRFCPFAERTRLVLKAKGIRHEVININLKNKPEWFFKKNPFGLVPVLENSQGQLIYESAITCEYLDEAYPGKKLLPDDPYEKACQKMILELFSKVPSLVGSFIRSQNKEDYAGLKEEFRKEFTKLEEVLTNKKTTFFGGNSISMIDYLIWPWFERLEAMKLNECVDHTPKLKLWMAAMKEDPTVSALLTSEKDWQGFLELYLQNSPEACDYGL
PAD4 inh – PAD4 (human) enzyme inhibition | recombinant PAD4, RCA probe fluorescence polarization | inhibition, % at 6.36 µM | Q9UM07 | 330,000 compounds, 0.41% hits;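 active = percent inhibition above a cutoff equal to the mean of all tested compounds plus 3 SD, cut at about 15% in these data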;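 also: 0% = PAD4 with RCA probe and DMSO and 100% = probe without PAD4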
PAD4 FP conf – PAD4 (human) inhibition, confirmed; shares compounds with PAD4 inh; 1,200 compounds, 28% hits; inhibition, % at 6.36 µM; recombinant PAD4, RCA probe fluorescence polarization; AID 488796;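 active = mean inhibition across replicates above the hit cutoff set by the earlier primary screen, cut at about 15% in these data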;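 also: inhibitors block active-site labeling by the probe so polarization falls; 0% = PAD4 with probe and DMSO and 100% = probe without PAD4 enzyme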
* hit, by the source's call; · = not tested or not shown.

SMILES	LYPLA1 inh	PME-1 inh	Fam108B counter	LYPLA2 counter	GSTO1 counter	PAD4 inh	PAD4 FP conf
CCCCc1ccc(-c2c(C#N)c(N)nc3c2CCCC3)s1	3.4	0.2	-1.6	7.8	5.3	36.0*	1.1
CCN(CC)S(=O)(=O)c1ccc2c(c1)c(=O)c(C(=O)N1CCN(c3ccccn3)CC1)cn2C	-3.8	3.0	-1.9	-10.2	-0.5	20.0*	-4.3
CCn1nc(C)c(CN2CCC(Oc3ccc(C(=O)N4CCCC4)cc3)CC2)c1C	1.4	-4.7	0.9	0.9	-2.2	1.3	·
COc1ccc(C2=Nn3c(nnc3-c3cccnc3)SC2)cc1OC	2.4	0.6	1.3	2.1	-1.5	22.4*	6.6
Cc1onc(C(=O)NCc2cccs2)c1[N+](=O)[O-]	2.9	3.6	3.3	4.0	20.2	2.8	·
COc1cc(C#N)c(N=C(SCC#N)N2CCOCC2)cc1OC	1.3	-4.4	-3.0	4.8	13.3	24.9*	28.2*
Cc1nn2c(nc1=O)SCC(c1ccccc1)=N2	3.1	-4.3	-5.3	-4.3	8.8	18.2*	-6.5
O=C(N/N=C/c1cccs1)c1cncc(Br)c1	0.8	-0.9	1.5	1.1	7.6	-3.6	·
CCOC(=S)SCC(=O)Nc1nc(-c2ccccc2)cs1	-1.5	-0.5	-0.7	2.4	3.0	25.0*	24.6*
O=C1C(=O)N(c2ccc(O)cc2)C(c2ccccc2[N+](=O)[O-])/C1=C(\O)c1ccccc1 (centres undefined)	3.1	2.8	-1.9	-3.6	2.7	23.6*	1.8
O=[N+]([O-])c1ccc(NCc2ccccc2N2CCC(CO)CC2)nc1	0.9	0.3	-6.7	0.4	-3.4	-5.0	·
Cc1ccc(S(=O)(=O)N(C(=O)c2ccco2)c2cc3sc(=O)oc3c3ccccc23)cc1	0.4	3.7	6.7	0.2	66.1*	21.1*	8.5
COc1ccc(C(=O)Oc2ccc3oc(=O)sc3c2)cc1	-1.6	-2.2	-0.1	14.9	30.6	48.2*	11.8
Cc1ccc(CNC(=O)N2CCN(S(=O)(=O)c3ccccc3)CC2)cc1	1.8	4.2	6.5	0.9	15.7	-5.7	·
Cc1cccc(C)c1NC(=S)N=Nc1c(O)n(C)c2ccc(S(=O)(=O)N3CCOCC3)cc12	-2.5	-5.2	1.8	-1.2	0.7	-4.1	·
O=C(O)CC/C(=N\NC(=O)CNC(=O)c1ccc(F)cc1)c1ccccc1	1.4	-6.2	2.7	1.7	-1.7	17.7*	-5.5
O=C(c1cccc(S(=O)(=O)NCc2ccccc2)c1)N1CCN(Cc2ccccc2)CC1	3.0	7.1	-5.3	2.0	-2.0	2.1	·
O=[N+]([O-])c1c(Nc2ccc(O)cc2)cc(N2CCOCC2)c2nonc12	2.5	-1.4	4.9	4.0	-4.0	4.0	·
CCC1CCCCN1S(=O)(=O)c1ccc2c(c1)CCN2C(=O)C1CCC1 (centres undefined)	4.6	2.7	-1.9	4.2	8.3	-4.2	·
CCOC(=O)CSc1nc2cc3c(cc2cc1C#N)OCO3	0.5	22.0	-1.6	2.7	-2.9	0.5	·
CN(C)C(CNC(=O)CCCN1C(=O)c2cccc3cccc(c23)C1=O)c1ccccc1 (centres undefined)	0.7	-3.8	0.9	3.1	2.6	1.1	·
CCOc1ccc2nc(NC(=O)c3ccco3)sc2c1	-3.2	-12.4	0.1	-4.2	1.8	16.7*	13.1
COc1ccc(C(=O)CSc2cc(C)nc3nc(C)nn23)cc1OC	1.6	7.0	5.7	-0.3	-2.5	28.3*	25.9*
CC(=O)OCCNc1cc(SCc2ccco2)c2nonc2c1[N+](=O)[O-]	-6.7	1.1	10.5	-1.9	23.9	15.9*	-3.7
COC/C=C/C1=CC2=CC(=O)C(C)(OC(=O)c3cnc4ccccc4n3)C(=O)C2=CN1CC(C)C (centres undefined)	-0.1	1.4	-1.1	4.4	32.0	19.4*	-1.3
SMILES	LYPLA1 inh	PME-1 inh	Fam108B counter	LYPLA2 counter	GSTO1 counter	PAD4 inh	PAD4 FP conf
CCOC(=O)Cc1csc(NC(=O)Nc2cccc(OC)c2)n1	1.2	19.8	1.2	4.2	-3.5	1.9	·
COc1cccc(NC(=O)c2ccccc2-c2ccccc2C(=O)O)c1	-0.3	2.1	5.5	1.0	-2.5	18.1*	-0.5
COc1ccc(C(=O)N2CCN(c3cccc(Cl)c3)CC2)cc1	2.5	-7.2	0.6	8.2	-4.6	-2.5	·
Nn1cnnc1N/N=C/c1ccccc1C(F)(F)F	-1.3	-0.3	-2.2	1.1	1.9	39.1*	6.7
Cc1ccc(NC(=O)COC(=O)c2nn(C)c(=O)c3ccccc23)cc1F	·	·	·	·	·	0.3	·
COC(=O)CC#N	0.9	-5.3	·	0.8	·	0.4	·
CN(C)CC1CCCCC1OC(=O)c1ccc(S(=O)(=O)N(C)c2ccccc2)cc1 (centres undefined)	-0.8	3.4	-2.2	4.7	3.8	-1.7	·
CCOc1nc(Nc2ccc(OC)cc2OC)nc(OCC)n1	3.0	4.0	-2.1	-1.4	-4.2	190.1*	9.6
CCCC[n+]1ccn(-c2nc3ccccc3nc2[N-]S(=O)(=O)c2ccc(Br)cc2)c1	4.3	0.6	3.4	5.9	7.6	2.2	·
CC(C)(C)c1ccc(C(=O)NCCOc2ccccc2)cc1	0.8	3.0	-1.0	7.1	-1.8	18.3*	2.6
CC(=O)N1c2ccccc2CCc2ccc([N+](=O)[O-])cc21	-0.3	2.6	-3.1	7.5	-3.0	-3.7	·
Cc1cc(=O)oc2cc(OCC(=O)N3CC(C)OC(C)C3)ccc12 (centres undefined)	1.4	-3.3	4.5	1.6	-1.3	-4.7	·
Cc1nnc(SC(=O)N2c3ccccc3Sc3ccccc32)s1	-1.3	3.0	-11.8	-3.1	-26.4	33.9*	5.5
Cc1noc(C)c1COc1ccccc1C(=O)NCc1ccco1	-1.2	2.9	·	1.0	·	2.1	·
O=C(c1ccc(Cn2c(=O)[nH]c3ccccc3c2=O)cc1)N1CCN(c2ccccn2)CC1	2.2	4.9	3.1	5.5	-0.2	-3.7	·
O=C(NCC1CCCO1)c1ccc(C(=O)NCC2CCCO2)cc1 (centres undefined)	-3.2	4.8	-0.5	-5.0	-12.0	-1.5	·
CCCC(=O)N(c1ccc2oc(=O)sc2c1)S(=O)(=O)c1cccs1	-1.7	-2.2	0.9	-5.1	15.4	15.7*	17.8*
Nc1ccc(OC(=O)Nc2ccc(O)cc2)cc1	0.5	10.4	8.9	5.0	59.0*	72.5*	-10.9
Cc1cccc(C)c1NC(=O)CN(C)C(=O)CN1C(=O)NC(C)(C)C1=O	3.0	-0.8	·	5.9	·	-1.2	·
c1ccc(C2=NNC(=NC3CC3)SC2)cc1	0.0	1.8	2.5	8.0	1.7	22.2*	1.3
COc1cc(-c2nc3c4ccccc4nc(=S)n3[nH]2)cc(OC)c1OC	-1.3	26.1	4.2	1.6	-2.2	16.2*	24.7*
COc1ccc(Oc2ccc(C(F)(F)F)cc2NC(=O)c2ccc(F)cc2)cc1	-4.3	-5.4	-8.4	-7.3	-6.0	-5.2	·
COc1ccc(NC(=O)CN(C)C(=O)c2cc3c(s2)CCCCC3)cc1	-0.5	1.3	1.5	5.5	-3.4	2.6	·
